The source of these data is PubChem BioAssay (NCI).

Structures are written as SMILES. This is part of a sample that, as a whole, favours compounds with a hit. Of some 83,000 tested, about 20% had one in any assay.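 Treatment: one concentration, 48 hours, 96-well format. Scoring: percent growth, with anything below 10 considered active.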 A number with no mark means an inactive call. Calls of active or inactive are those of the source.

Test systems include HCT-15 colon; HT29 colon; SNB-75 CNS; SNB-19 CNS; U251 CNS; PC-3 prostate; SK-MEL-5 melanoma; UACC-62 melanoma; LOX IMVI melanoma; SK-MEL-28 melanoma.
Holding throughout (test): NCI-60 one-dose screen, 48 h (100 = growth as untreated, 0 = no growth, -100 = all killed)
Holding throughout (conditions): 10 µM unless noted

With `O=C1NC(=O)C(=Cc2ccc(OCCCCC3CCCCC3)c(Cl)c2)C(=O)N1`, the growth in the experiment on HCT-15 colon is 98.5%; in the experiment on HT29 colon, 92.3%; in the experiment on SNB-75 CNS, 96.2%; in the experiment with SNB-19 CNS it was 100%; in the experiment on U251 CNS it was 81.7%; in the experiment on PC-3 prostate, 88.4%. Further, the growth is 98.3% in the experiment with SK-MEL-5 melanoma, 98.3% with UACC-62 melanoma, 56.1% in the experiment on LOX IMVI melanoma and 111% with SK-MEL-28 melanoma.

As for `O=C(O)CNC(=O)C(Cl)(Cl)Cl`, the growth is 96% in the experiment on HCT-15 colon; 97.1% in the experiment on HT29 colon; 85.1% in the experiment on SNB-75 CNS; 100% in the experiment with SNB-19 CNS; 84.8% in the experiment with U251 CNS; 91.6% in the experiment with PC-3 prostate. In addition, the growth in the experiment with SK-MEL-5 melanoma is 99%; in the experiment with UACC-62 melanoma, 102%; in the experiment on LOX IMVI melanoma, 99%; in the experiment with SK-MEL-28 melanoma it was 96.6%.

Take `CC1CCCC(C[N+](C)(C)C)C1=O` (stereo not given): the growth with HCT-15 colon is 108%; in the experiment on HT29 colon it was 105%; in the experiment with SNB-75 CNS, 95.2%; in the experiment on SNB-19 CNS, 96.6%; in the experiment with U251 CNS, 105%; in the experiment with PC-3 prostate, 93.6%. Moreover, the growth with SK-MEL-5 melanoma is 99.5%; in the experiment with UACC-62 melanoma, 90%; in the experiment with LOX IMVI melanoma it was 50.2%; in the experiment with SK-MEL-28 melanoma it was 108%.

On to `C=C1[C@@H](C)[C@H]2[C@H](Cc3ccccc3)NC(=O)[C@]23[C@@H](O)/C=C/[C@@](C)(O)C(=O)[C@@H](C)C/C=C/[C@H]3[C@@H]1O`, for which the growth is 66.1% in the experiment on HCT-15 colon; 25.3% in the experiment with HT29 colon; -8.47% (active) with SNB-75 CNS; 40.7% in the experiment with SNB-19 CNS; 21.9% with U251 CNS; 45.2% in the experiment with PC-3 prostate. For the same compound, the growth in the experiment with SK-MEL-5 melanoma was 77.6%; in the experiment with UACC-62 melanoma, 65.6%; with LOX IMVI melanoma it was 27.1%; in the experiment with SK-MEL-28 melanoma, 67.1%.

Consider `COc1cccc(/C=C/[N+](=O)[O-])c1`, for which the growth is -9.58% (active) in the experiment on HCT-15 colon; -48.6% (active) in the experiment on HT29 colon; 68.1% with SNB-75 CNS; 71.8% in the experiment on SNB-19 CNS; 54.4% with U251 CNS; 63.6% with PC-3 prostate. Also, the growth with SK-MEL-5 melanoma was 80.6%; in the experiment with UACC-62 melanoma, 92.6%; with LOX IMVI melanoma, -80.6% (active); in the experiment with SK-MEL-28 melanoma, 50.2%.

Turning to `COc1cc([C@@H]2c3cc4c(cc3[C@H](OC(C)=O)[C@H]3COC(=O)[C@H]23)OCO4)cc(OC)c1OC`, the growth with HCT-15 colon was 9.64% (active); in the experiment with HT29 colon it was 5.66% (active); in the experiment on SNB-75 CNS, 41.4%; in the experiment on SNB-19 CNS, 39.4%; with U251 CNS it was 18.9%; in the experiment with PC-3 prostate it was 30.2%. Further, the growth was -17.6% (active) in the experiment on SK-MEL-5 melanoma, 43.2% in the experiment on UACC-62 melanoma, 18.7% with LOX IMVI melanoma and 64.3% with SK-MEL-28 melanoma.

With `COc1cc(/C=C\c2cc(OC)c(OC)c(OC)c2)cc(NS(=O)(=O)c2cccc(Cl)c2)c1OC`, the growth was 10.9% in the experiment with HCT-15 colon; 15.3% in the experiment on HT29 colon; 64.5% with SNB-75 CNS; 41.2% with SNB-19 CNS; 11.1% in the experiment with U251 CNS; 35.1% with PC-3 prostate. In addition, the growth with SK-MEL-5 melanoma is -29.4% (active); in the experiment with UACC-62 melanoma, 36.1%; with LOX IMVI melanoma, 20%; in the experiment with SK-MEL-28 melanoma, 64%.

For the compound `O=C1NC(=O)C(=Cc2cn(CCCCCCn3c4ccccc4c(=O)c4ccccc43)c3ccccc23)C(=O)N1`, the growth with HCT-15 colon was 75.1%; in the experiment with HT29 colon, 97.2%; in the experiment with SNB-75 CNS, 94.5%; in the experiment with SNB-19 CNS, 86%; in the experiment on U251 CNS, 90.4%; with PC-3 prostate, 84%. The growth was 90.5% with SK-MEL-5 melanoma, 63.5% in the experiment with UACC-62 melanoma, 83.8% in the experiment on LOX IMVI melanoma and 102% with SK-MEL-28 melanoma.

Take `O=[N+]([O-])c1cc([N+](=O)[O-])c(Nn2c3ccccc3c3ccccc32)c([N+](=O)[O-])c1`: the growth is 2.82% (active) in the experiment with HCT-15 colon; -4.7% (active) in the experiment on HT29 colon; -19.7% (active) in the experiment on SNB-75 CNS; 25.8% in the experiment on SNB-19 CNS; 8.04% (active) in the experiment on U251 CNS; -10.5% (active) with PC-3 prostate. Further, the growth in the experiment on SK-MEL-5 melanoma was -75.9% (active); with UACC-62 melanoma it was -16.7% (active); with LOX IMVI melanoma, 7.47% (active); in the experiment with SK-MEL-28 melanoma, 11.9%.

As to `Nc1ccc2c(c1)oc1ccccc12`, the growth in the experiment on HCT-15 colon was 112%; with HT29 colon, 92.2%; with SNB-75 CNS, 81.1%; in the experiment with SNB-19 CNS, 110%; in the experiment with U251 CNS, 94.4%; in the experiment with PC-3 prostate, 82.6%. Further, the growth with SK-MEL-5 melanoma is 104%; in the experiment with UACC-62 melanoma, 94.9%; with LOX IMVI melanoma, 109%; in the experiment on SK-MEL-28 melanoma it was 104%.

On to `CC[C@H](C)[C@H](NC(=O)c1ccccn1)C(=O)N(C)[C@H](C[C@@H](OC(C)=O)c1nc(C(=O)N[C@@H](Cc2ccccc2)C[C@H](C)C(=O)OC)cs1)C(C)C`, for which the growth was 13.5% with HCT-15 colon; 2.48% (active) in the experiment on HT29 colon; 5.57% (active) in the experiment with SNB-75 CNS; 52.4% with SNB-19 CNS; 16.1% with U251 CNS; 24.5% in the experiment with PC-3 prostate. In addition, the growth is -22.6% (active) in the experiment on SK-MEL-5 melanoma, 13.1% with UACC-62 melanoma, 29.1% with LOX IMVI melanoma and 53.2% in the experiment on SK-MEL-28 melanoma.

Take `C/C(=C\c1ccn(-c2ccc(N)c(F)c2)n1)[C@@H]1C[C@@H]2O[C@]2(C)CCC[C@H](C)[C@H](O)[C@@H](C)C(=O)C(C)(C)[C@@H](O)CC(=O)O1`: the growth is 11.4% with HCT-15 colon; 14.9% in the experiment with HT29 colon; -16.9% (active) in the experiment on SNB-75 CNS; 38.4% in the experiment with SNB-19 CNS; 24% in the experiment with U251 CNS; 14.7% with PC-3 prostate. Further, the growth in the experiment on SK-MEL-5 melanoma was 14.7%; in the experiment on UACC-62 melanoma, 21.7%; in the experiment with LOX IMVI melanoma, 32.4%; in the experiment on SK-MEL-28 melanoma, 58.3%.
